IkB signaling – IkB pathway inhibition in ABC-DLBCL cells | Potency, µM (series often up to 57.1 µM), for inactives: at the top dose IkBa stabilization activation | ABC-DLBCL IkBa-CBG/CBR dual luciferase ratio, 4 h; response scale: scaled: untreated 0%, proteasome inhibitor 100% | 110,000 compounds, 0.04% hits | AID 445; active means well fitted curve in the direction sought with a large enough effect in the signal ratio, not every such curve was filed as active; inconclusive means small, poorly fitted or top-dose-only effect, or a change in a side signal; the % refers to the signal ratio;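 further: the direction sought is a rising ratio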
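In this assay, an IκBα–CBG68 fusion accumulates when IKK-driven degradation is blocked; native CBR normalizes for cell number. OCI-Ly3 cells were treated 4 h with compound and doxycycline, then green and red light read after Chroma-Glo addition.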
p53ts 39C kill – cytotoxicity in p53ts cells at nonpermissive temperature | H1299-p53A138V viability at 39C, ATP luminescence, 24 h | Potency, µM (top dose mostly 46.1 µM), without a hit: at the top dose activity change, negative = cell killing, actives largely listed as cytotoxic | 130,000 compounds, 1.5% hits | AID 902; further: on the % scale 0 is the no-effect control and ±100 the full control effect; nearly all actives have a fitted effect of over 55% in size
p53ts 32C tox – cytotoxicity in p53ts cells at permissive temperature; H1299-p53A138V at 32C, ATP luminescence viability, 24 h; Potency, µM (series often up to 46.1 µM), without a hit: at the top dose activity change, negative = cytotoxicity, hits mostly cytotoxic; 130,000 compounds, 0.93% hits;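 further: 0% = DMSO and -100% = full killing by reference compound; nearly all actives have a fitted effect of over 55% in size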
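ATP-content luminescence (ATPlite) read-out after 24 h compound exposure at 32C in H1299-p53A138V cells (600/well). Tested up to 46 uM. Normalized to DMSO (0%) and 100 uM tamoxifen (100% killing); Hill-fit AC50.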
Peg3 imprint – induces erasure of genomic imprints in mouse ES cells. mouse ES Peg3-LacZ reporter, beta-gal luminescence, 40 h. Potency, µM (top dose mostly 60.7 µM), for inactives: top-dose activity change, positive = activation, hits mostly activators. AID 1948. 110,000 compounds, 0.02% hits
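Readout: BetaGlo luminescence (5 min, room temp) for LacZ from the normally silent maternal Peg3 allele in female Peg3LacZ-Neo ES cells. Cells 300/well, 40 h, 37C, 5% CO2. Data normalized per plate to negative controls.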
The depositor's hits bear a star; ? = inconclusive; nt = no result given; ! = not confirmed by another sample; [ ] = dose if it differs, or a comment. Hits are enriched below; roughly 1.7% of the tested compounds scored in any of these assays. Unless noted, the call rests on the fitted dose curve; in most records, active means well fitted curve in the direction sought with a large enough effect; inconclusive means small, poorly fitted or top-dose-only effect, or another doubt; inactive means no such curve, though single readings can be large; an effect the other way counts as inactive or inconclusive. Potency means the concentration at half of the fitted maximal effect.

SMILES | IkB signaling | p53ts 39C kill | p53ts 32C tox | Peg3 imprint
COc1ccc(C(=O)/C=C/c2cn(CC(O)CN3CCCCCC3)c3ccccc23)cc1OC (centres undefined) | ? | 13µM* | -16% | -5%[10.9 µM]
O=c1c(O)cc(C2Oc3cc(O)cc(O)c3CC2O)cc2c(C3Oc4cc(O)cc(O)c4CC3O)cc(O)c(O)c12 (centres undefined) | nt | -20% | -16% | 1%
O=C(c1cnccn1)N1CCC2(CCCN(c3cccc(-c4ccccc4)c3)C2)CC1 | 2%[11.4 µM] | -20% | 4% | nt
CCc1cc2c(nc1CC)CCN(CC/C(C)=N/OC[C@@H](O)[C@@H]1O[C@@H]3OC(C)(C)O[C@@H]3[C@H]1O)C2 | nt | 14%[9.22 µM] | 10%[9.22 µM] | nt
Nc1nc(-c2nc3ccccc3[nH]2)cs1 | ? | 13µM* | 16µM* | -82%
Clc1ccc(-c2nc3nc4ccccc4nc3n2Cc2ccco2)cc1 | ? | -1% | -5% | 2%
COc1cccc(CNC(=O)c2cccc(NC(=O)c3nsc4ccccc34)c2)c1 | ? | ? | -18% | -12%[10.9 µM]
CSc1ncc(C(=O)Nc2ccccc2C(=O)c2ccccc2)c(C(F)(F)F)n1 | nt | nt | -4% | nt
Cc1nc2ccccc2c2oc(C(=O)N3CCN(C(=O)c4ccco4)CC3)cc12 | 1% | 21% | 2% | -21%
CCNC(=O)c1ccc2c(c1)nc1n2CCCCC1 | 0% | ? | ? | -16%[10.9 µM]
O=S(=O)(NCC(c1ccccc1)N1CCc2ccccc21)c1ccc(Cl)cc1 (centres undefined) | 2% | 25µM* | 17% | -10%[10.9 µM]
Cc1cccc(-c2nnn3c2nc(NCc2ccc4c(c2)OCO4)c2ccccc23)c1 | ? | 6.3µM* | -5% | -9%[10.9 µM]
CCc1ccc(C2=CC(c3cccc(C)c3)n3c(nc4ccccc43)N2)cc1 (centres undefined) | ? | 5µM* | 8.9µM* | -17%[10.9 µM]
Cc1cc(C)cc(NC(=O)Nc2ccc3nc(N4CCN(C)CC4)cc(C)c3c2)c1 | -6% | 13µM* | 3% | 10%[10.9 µM]
O=C(O)CCSc1nnc(-c2ccc(Cl)cc2Cl)o1 | ? | ? | 13µM* | 13%[10.9 µM]
CCOC(=O)c1cccc(NC(=O)c2cc3cc4ccc(C)cc4nc3s2)c1 | ? | 10µM* | -5% | -11%[10.9 µM]
CC(=O)N1CCc2nc3sc(C(=O)c4ccc(F)cc4)c(N)c3c(C(F)(F)F)c2C1 | ? | -3% | 6% | -9%[10.9 µM]
CCOC(=O)c1[nH]c2ccc(OC)cc2c1NC(=S)N1CCN(c2cccc(C)c2C)CC1 | nt | ? | 11µM* | nt
CCC[C@H](Sc1nc(N)nc2nc[nH]c12)C(=O)O | 1%[11.4 µM] | 2%[9.22 µM] | 4%[9.22 µM] | -1%[10.9 µM]
O=C(Nc1ccc2nc(-c3ccco3)[nH]c2c1)c1ccco1 | 3% | 16µM* | 7.9µM* | -41%
COc1ccc(/C=C/C(=O)Nc2ccc3nc4c(c(Nc5ccc(OC)c(OC)c5)c3c2)CCCC4)cc1 | ? | 10µM* | 11µM* | -35%[10.9 µM]
Cc1cc(C(=O)Nc2sc3c(c2C#N)CCC(C)C3)no1 (centres undefined) | -1% | -3% | 1% | -13%
COc1ccc(CCN2CCC(CNC(=O)c3cnn(-c4cccc(Cl)c4)c3C3CCN(C(=O)OC(C)(C)C)CC3)CC2)cc1 | ? | ? | ? | -3%[10.9 µM]
COc1ccccc1CNc1nc(-c2ccc(N(C)C)cc2)nc2ccccc12 | 8%[11.4 µM] | 20µM* | ? | -35%
COc1ccccc1N1CCN(Cc2nc(-c3cc(OC)c(OC)c(OC)c3)no2)CC1 | ? | -10% | 2% | -14%[10.9 µM]
SMILES | IkB signaling | p53ts 39C kill | p53ts 32C tox | Peg3 imprint
NC(=O)c1ccc(-c2ncc(-c3ccccc3)o2)cc1 | 7% | 20µM* | ? | -6%
Cc1cccc(NC(=O)Cn2nc(N3CCN(c4ccccc4)CC3)ccc2=O)c1C | 2% | -10% | 3% | -4%[10.9 µM]
Oc1ccc(/C=C\c2cc(O)cc(O)c2)cc1 | 0% | 7.9µM* | 7.9µM* | -70%
Clc1ccc(-n2ncc3c(NC4CCCC4)ncnc32)cc1 | ? | 16µM* | 13µM* | -14%[10.9 µM]
COc1ccc(/C=N/Nc2nncc3ccccc23)cc1 | nt | 3.2µM* | nt | nt
Nc1ccn([C@H]2CC[C@H](CO)O2)c(=O)n1 | -4% | nt | nt | nt
O=c1oc2ccccc2cc1-c1cn2cc(Cc3ccc(F)cc3)sc2n1 | -1% | -6% | -3% | 13%[10.9 µM]
CC(C)(CO[C@H]1C[C@H]2CC[C@@]1(C)C2(C)C)[N+](=O)[O-] | 1%[11.4 µM] | 5%[9.22 µM] | -5%[9.22 µM] | -9%[10.9 µM]
